High-throughput results (PubChem)
Shiga toxin inh = blocks Shiga toxin action in Vero cells. inhibition, % at 38.7 µM. 290,000 compounds, 9.2% hits. Vero cells, Shiga toxin protein synthesis inhibition reporter; in the data active means inhibition mostly above about 28%, no sharp cut-off; inactive means mostly below about 43%; further: 0% is about no effect
Cycloheximide cs = affects cycloheximide protein synthesis inhibition readout, counter-screen | cell reporter, cycloheximide protein synthesis inhibition counterscreen | max response, % | 300,000 compounds, 12% hits | AID 2314; in the data active means max response mostly above about 13%, no sharp cut-off; inactive means mostly below about 14%; further: read at 38.3 µM for the half of the compounds with a filed dose; 0% is about no effect
Giardia FBPA inh = Giardia lamblia aldolase inhibition; purified Giardia FBPA; 290,000 compounds, 0.71% hits; Potency, µM (top dose mostly 59.6 µM), for the others: top-dose activity, negative = inhibition, actives largely listed as inhibitors; AID 2451; A8B2U2; further: potency means the concentration at half of the fitted maximal effect; on the % scale 0 is the no-effect control and ±100 the full control effect; nearly all actives have a fitted effect of over 55% in size
Target sequence (A8B2U2 whole entry, looked up): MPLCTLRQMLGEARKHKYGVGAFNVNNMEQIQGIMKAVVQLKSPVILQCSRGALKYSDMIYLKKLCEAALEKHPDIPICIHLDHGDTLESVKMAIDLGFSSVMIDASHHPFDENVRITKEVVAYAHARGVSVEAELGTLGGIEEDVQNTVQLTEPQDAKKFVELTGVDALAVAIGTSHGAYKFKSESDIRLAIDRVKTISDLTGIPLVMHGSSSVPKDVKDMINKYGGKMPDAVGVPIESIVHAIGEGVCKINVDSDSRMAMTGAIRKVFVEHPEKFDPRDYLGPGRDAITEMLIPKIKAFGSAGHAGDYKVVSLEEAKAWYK
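Giardia FBPA (40 nM reagent) was preincubated 10 min at RT with compound (up to 57.5 uM final), then substrate plus GAPDH/TPI/NAD/arsenate coupling system with diaphorase/resazurin was added; resorufin fluorescence (525/598 nm) was read after 20 min.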
LmPK inh = LmPK (Leishmania mexicana) enzyme inhibition. purified LmPK, Kinase-Glo ATP luminescence, 1 h. 290,000 compounds, 0.37% hits. Potency, µM (top dose mostly 57.5 µM), without a hit: at the top dose activity change, negative = inhibition, actives largely listed as inhibitors; further: potency means the concentration at half of the fitted maximal effect; on the % scale 0 is the no-effect control and ±100 the full control effect
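Pyruvate kinase activity monitored as ATP production (luciferase luminescence). Conditions: 0.1 nM enzyme, 0.5 mM PEP, 0.1 mM ADP, 1 h, RT; normalized against uninhibited and no-enzyme wells.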
Tb PYK inh = blocks Trypanosoma brucei pyruvate kinase; TbPYK enzyme, Kinase-Glo Plus ATP luminescence, 45 min; Q57TT1; 410,000 compounds, 0.12% hits; Potency, µM (doses to about 76.8 µM), inactives show top-dose activity, negative = inhibition, usual class: inhibitors; further: potency means the concentration at half of the fitted maximal effect; on the % scale 0 is the no-effect control and ±100 the full control effect; nearly all actives have a fitted effect of over 50% in size
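Quantitative HTS: titrated library compounds versus trypanosomal pyruvate kinase in TEA buffer (pH 7.2) containing KCl, MgCl2, BSA and Tween-20. Reactions were initiated with ADP, 130 uM final. Kinase-Glo Plus luminescence was read after 45 min at RT.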
RE007 growth inh = less growth of the S. pombe RE007 Vpr strain | S. pombe RE007 Vpr strain, BacTiter-Glo ATP luminescence, 24 h | Potency, µM (series often up to 92.2 µM), for the others: top-dose activity change, negative = less growth, usual class: inhibitors | 360,000 compounds, 0.21% hits; active means well fitted falling curve with a large enough effect; inconclusive means small, poorly fitted or top-dose-only effect; inactive means no such curve, though single readings can be large or run the other way; further: potency means the concentration at half of the fitted maximal effect; on the % scale 0 is the no-effect control and ±100 the full control effect; nearly all actives have a fitted effect of over 50% in size
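Fission yeast strain RE007, carrying one chromosomally integrated HIV-1 vpr copy, was seeded at OD 0.01 in PMG+AL medium with 23 nL pinned compound. After 24 h at 30 °C and 99% humidity, viability was read by BacTiter-Glo luminescence.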
Starred values were filed as active, the others as inactive; ? = inconclusive; · = no result given; [ ] = remark or other dose. Many of the other results were omitted from the sample, so hits are more common in it than they were. Unless noted, the call rests on the fitted dose curve; in most records, active means well fitted curve in the direction sought with a large enough effect; inconclusive means small, poorly fitted or top-dose-only effect, or another doubt; inactive means no such curve, though single readings can be large; an effect the other way counts as inactive or inconclusive.

SMILES	Shiga toxin inh	Cycloheximide cs	Giardia FBPA inh	LmPK inh	Tb PYK inh	RE007 growth inh
CCOc1ccc(C(=O)N(Cc2ccc(C(C)C)cc2)Cc2ccco2)cc1	·	·	·	·	-8%	·
CSc1ccccc1C(=O)N(CC1CCCO1)c1c(N)n(Cc2ccccc2)c(=O)[nH]c1=O (stereo not drawn)	·	·	·	·	-1%	0%
COC(=O)C1=C[C@@H](C(=O)OC)C2C3=C(C(=O)[C@@]2(C)NC(=O)c2ccccc2)[C@H](C)[C@@H]2C(=O)NC(=O)[C@@H]2[C@@H]3C1 (stereo partly drawn)	-16	1	-8%	·	·	·
CC(C)c1ccc(-c2csc3nc[nH]c(=O)c23)cc1	·	24*	-5%	13%	-5%	2%
COc1cc(/C=N/Nc2ccccc2[N+](=O)[O-])ccc1OC(=O)c1ccccc1F	45*	31*	2%	-2%	-9%	-1%
CCN(Cc1nc2ccccc2c(=O)[nH]1)C(=O)COc1ccccc1-c1ccccc1	·	·	·	·	4%	4%
COc1ccccc1C1(O)C(=O)Nc2ccc(C)cc21 (stereo not drawn)	-19	-7	0%	-1%	6%	1%
COCc1cccc(-c2csc(C(O)c3cccc(OC)c3)n2)c1 (stereo not drawn)	·	·	·	·	0%	5%
O=C1CC(SCc2nc3ccccc3[nH]2)C(=O)N1c1cccc(F)c1 (stereo not drawn)	-8	-1	-19%	2%	-7%	32µM*
O=C(OCc1ccccc1Cl)c1ccccc1C(=O)c1ccccc1	65*	19*	4%	3%	-15%	-18%
CC(=O)Nc1ccc(Nc2ncnc3c2cnn3-c2ccccc2)cc1	50*	41*	-1%	4%	7%	14%
O=C(c1cc2c(=O)n3ccccc3nc2s1)N1CCc2ccccc2C1	13	11*	?	3%	·	·
CCCOc1ccc(F)cc1-c1cc(C(=O)Nc2ccccc2)[nH]n1	·	·	·	·	-1%	-8%
CCOC(=O)Cc1cc(-c2ccc(O)cc2)nc2ccc3ccccc3c12	83*	22	0%	-3%	-1%	-11%
COc1cccc([C@@H]2Oc3ccc(OC)cc3/C(=N/OC[C@@H](C)[C@H](OCc3ccccc3)C(C)C)[C@@H]2O)c1	·	·	-1%[12.9 µM]	·	·	·
COc1cc(OC)cc(C(=O)NC2CC(C)(C)NC(C)(C)C2)c1	-7	4	-8%	-2%	-2%	-5%
O=C(COC(=O)c1ccc([N+](=O)[O-])cc1Cl)Nc1cccnc1Cl	·	·	·	·	3%	-4%
O=C(/C=C/c1cccs1)NC(=S)NNC(=O)c1ccccc1O	-9	9	-18%	3%	-9%	5%
Cc1cc(C)cc(NC(=O)Cn2cc(S(=O)(=O)NC(C)(C)C)c(S(=O)(=O)NC(C)(C)C)c2)c1	·	·	·	·	1%	·
O=C(CN1C(=O)CCSc2ccccc21)Nc1ccc2c(c1)OCO2	-30	-2	11%	-3%	-8%	-8%
CSCC[C@H](NC(=O)[C@H](CC(C)C)NC(=O)[C@@H]1CCCN1C(=O)[C@H](Cc1ccccc1)NC(=O)[C@H](Cc1ccccc1)NC(=O)[C@H](CCC(N)=O)NC(=O)[C@H](CCC(N)=O)NC(=O)[C@@H]1CCCN1C(=O)[C@H](CCCCN)NC(=O)[C@@H]1CCCN1C(=O)[C@@H](N)CCCN=C(N)N)C(N)=O	2	0	4%	·	·	·
Nc1nonc1-n1nnc(C(=O)N/N=C/c2ccc(O)cc2)c1COc1ccc(F)cc1	-5	1	-2%	0%	4%	23%
Nc1cc(Cl)ccc1Oc1ccccc1	-8	-1	-2%	-1%	-3%	2%
COc1ccc(/C=C2\SC(=O)N(CCn3cnnn3)C2=O)cc1	83*	37*	1%	3%	3%	15%
Cc1cc(C)c2nc(NC(=O)c3ccc(OCC4CCCO4)cc3)sc2c1 (stereo not drawn)	65*	31*	1%	0%	0%	-7%
SMILES	Shiga toxin inh	Cycloheximide cs	Giardia FBPA inh	LmPK inh	Tb PYK inh	RE007 growth inh
CNC(=O)N(O)C1N(/N=C/c2cc(Br)ccc2O)C(=S)SC1(C)C (stereo not drawn)	36	15*	17%	4%	2%	·
FC(F)(F)Oc1ccc(NC(=S)Nc2ccc(OC(F)(F)F)cc2)cc1	16	5	-3%	0%	-2%	-6%
Cc1nn(-c2ccccc2)c(C)c1C(=O)OCC(=O)Nc1ccccc1	·	·	·	·	3%	-20%
CCCCCCn1cnc2c(oc3nc4c(cc32)CCCC4)c1=O	9	12*	-1%	1%	-2%	20%
Cc1ccc(NC(=O)Cn2nc(-c3ccccc3)nc(Cc3ccccc3)c2=O)cc1	·	·	·	·	-3%	·
CC(=O)c1cccc(NC(=O)N2CCC(CN3CCCCC3)CC2)c1	·	·	·	·	-7%	·
COc1ccc(C(=O)Nc2cccc(OC(=O)c3ccco3)c2)cc1	44	20*	-11%	1%	-8%	7%
CNC(=S)N/N=C/c1cccc(OCc2ccccc2F)c1	52*	27*	-12%	-11%	-2%	-24%
O=C(CN1CCCCC1)Nc1nnc(-c2ccccc2)s1	72*	20*	-8%	-3%	-1%	-4%
Cc1ccc(NC(=O)c2ccc(OC(=O)COc3ccc(Cl)cc3C)cc2)cc1	15	46*	-1%	-2%	1%	7%
O=C(CSc1ccc2ccccc2c1)Nc1ccncc1	-14	-3	5%	-2%	-4%	8%
NC(=O)NS(=O)(=O)Oc1ccccc1	-9	1	27%	5%	-1%	-12%
Cc1ccc(OCC(=O)N2CCCCCCC2)cc1	61	16*	-7%	1%	5%	11%
COCCSc1nnc(NC(=O)C2CCCO2)s1 (stereo not drawn)	91*	24*	-2%	-10%	-1%	-17%
O=C(Nc1ccc2c(c1)OCCO2)c1ccc(Cl)c(S(=O)(=O)N2CCOCC2)c1	66*	42*	0%	2%	-13%	12%
Cn1c(C2=C(O)CN(Cc3ccccc3)C2=N)[n+](C)c2ccccc21	50	15	4%	2%	-5%	8%
COc1ccc(NC(=O)c2ccc3ccccc3n2)cc1S(=O)(=O)N1CCCCC1	44	38*	-7%	3%	-3%	-3%
O=C(Nc1ccc2c(c1)OCO2)C1CCCN1C(=O)Nc1cccc(F)c1 (stereo not drawn)	15	15	10%	4%	1%	-21%
CC1(C)CC(=O)c2cc(OCC(=O)N3CCCCCC3)ccc2O1	80*	57*	3%	-2%	-4%	-6%
CCOC(=O)C1(CCOc2ccccc2)CCN(CC(O)CO)CC1 (stereo not drawn)	0	2	7%	2%	-6%	-9%
Cc1cc(NC(=O)C(Cl)Cl)cc2c1OCO2	·	·	·	·	5%	-10%
COc1ccc(-n2c(=O)cc(N3CCN(c4ccccc4)CC3)[nH]c2=O)cc1	-12	60*	2%	-2%	6%	-13%
Nc1nc(CSc2ccccc2)nc(N2CCCCC2)n1	138*	51*	0%	-1%	-2%	12%
N#CCC(=O)N/N=C\c1cccc(OC/C=C/c2ccccc2)c1	122*	53*	·	-5%	-1%	2%
O=C(CCC1CCCC1)Nc1ccon1	-2	7	0%	-1%	3%	-9%
